# Lassa entry inh – Lassa virus entry inhibition; Lassa virus pseudotype entry inhibition, cell reporter; Potency, µM (titrated, usually from 37.9 µM), for the others: top-dose activity change, negative = inhibition, actives largely listed as inhibitors; hit rate 1.2% among 300,000; calls by dose curve; tested in HEK293 cells; note: potency is the fitted concentration of half-maximal effect; % is set by controls: 0 for no effect and ±100 for the full control effect; nearly all actives have a fitted effect of over 50% in size
# CHX counter – counter-screen hit for Shiga toxin inhibitors, cycloheximide; max response, %; cell reporter, cycloheximide protein synthesis inhibition counterscreen; hit rate 12% among 300,000; in the data active = max response mostly above about 13%, no sharp cut-off; inactive = mostly below about 14%; note: read at 38.3 µM for the half of the compounds with a filed dose; 0% is about no effect
# FMDV inh – antivirals against foot and mouth disease virus. FMDV antiviral cell-based qHTS. Potency, µM (series often up to 57.9 µM), inactives show at the highest dose activity change, negative = inhibition, usual class: inhibitors. hit rate 1.2% among 410,000. AID 1159524; calls by dose curve; tested in HEK293T cells; note: read-out not given here; potency is the fitted concentration of half-maximal effect; % is set by controls: 0 for no effect and ±100 for the full control effect; nearly all actives have a fitted effect of over 45% in size
# Shiga inhibitor – blocks Shiga toxin action in Vero cells; Vero cells, Shiga toxin protein synthesis inhibition reporter; inhibition, % at 38.7 µM; hit rate 9.2% among 290,000; AID 2315; in the data active = inhibition mostly above about 28%, no sharp cut-off; inactive = mostly below about 43%; note: 0% is about no effect
# MARV entry inh – blocks Marburg virus binding to or entry into cells. Marburg virus pseudotyped entry inhibition, cell reporter. Potency, µM (highest dose often 37.8 µM), for inactives: at the top dose activity change, negative = inhibition, actives largely listed as inhibitors. hit rate 1.8% among 300,000. AID 540276; calls by dose curve; tested in HEK293 cells; note: potency is the fitted concentration of half-maximal effect; % is set by controls: 0 for no effect and ±100 for the full control effect
# HCV inhibitor – HCV inhibition. Huh7.5.1 HCVcc-Cre infection, luciferase reporter, 44 h. Potency, µM (highest dose often 41.8 µM), inactives show top-dose activity change, negative = inhibition, hits mostly inhibitors. hit rate 3.4% among 340,000. AID 651820; active = well fitted inhibition curve with a large enough effect; inconclusive = small, poorly fitted or top-dose-only effect, or another doubt; inactive = no such curve, though single readings can be large or run the other way; note: potency is the fitted concentration of half-maximal effect; % is set by controls: 0 for no effect and ±100 for the full control effect
#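 Whole-lifecycle infectious HCVcc-Cre system; cells 1,000/well, compound then virus (~0.5 moi) added 4 h after plating, 44 h culture. Luciferase read 15 sec following 15 min substrate incubation, room temp.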
# * hit, by the source's call; ? = inconclusive; · = no result given; [ ] = another dose, or the depositor's remark. An excerpt weighted towards active compounds, which were near 13% of everything screened.
SMILES,Lassa entry inh,CHX counter,FMDV inh,Shiga inhibitor,MARV entry inh,HCV inhibitor
O=C(NCC1CCCO1)c1cccc(Oc2c(Cl)cccc2[N+](=O)[O-])c1 (stereo not given),-27%,8,-19%,20,-19%,·
CC(C)c1ccccc1NC(=O)CCc1nc2ccccc2s1,0%,-5,-3%,-4,-1%,-1%
CCN(CC)C(=S)NC(=O)c1cc(OC)c(OC)c(OC)c1,-10%[46.1 µM],2,-10%,21,0%,?
CC1CN(C(=O)Nc2cccc(C(F)(F)F)c2)CC(C)O1 (stereo not given),6%,3,-15%,14,?,2%
Cc1nn(CC(O)CN2c3ccccc3Sc3ccccc32)c(C)c1Br (stereo not given),?,6,?,15,11µM*,?
CCOc1ccc2nc(N3CCCC(C(=O)Nc4ccc(CC)cc4)C3)sc2c1 (stereo not given),·,·,13%,·,?,·
O=C(NC(c1ccc(Cl)cc1)c1cccnc1)C1CCN(CCOc2ccc(Cl)cc2Cl)CC1 (stereo not given),·,·,-14%,·,·,·
CCOC(=O)C1CCN(C(=O)c2cccs2)CC1,·,-2,6%,5,·,-7%
Cc1ccc(-c2csc(NC(=O)C3=COCCO3)n2)cc1,-27%,42*,-16%,51*,?,?
O=C(NCc1ccc(F)cc1)c1noc2c1CCCCC2,3%,21*,32%,32,?,?
Clc1ccc(-n2ncc3c(NCc4ccccn4)ncnc32)cc1,?,-2,50%,-22,3%,?
O=C(CNC(=O)c1ccco1)Nc1ccc(F)c(Cl)c1,21%,-3,21%,-6,?,-8%
Nc1nc(-c2ccc(Oc3ccccc3)cc2)cs1,·,39*,22%,53*,·,10µM*
O=C(O)c1ccc(NC(=S)NC(=O)C(c2ccccc2)c2ccccc2)cc1,-7%,-1,0%,-16,-1%,34%
O=C(Nc1ccccc1)N1CCCC1,?,-3,-7%,-1,10%,1%
CCn1c(=N)n(CC(O)COc2cccc(C)c2)c2ccccc21 (stereo not given),0%,-5,?,1,?,?
CCOC(=O)N1CCN(CC(=O)N2CCC(C(N)=O)CC2)CC1,?,-1,-17%,-6,0%[46.1 µM],-26%
CCOC(=O)c1c(NC(=O)C(C)Sc2cn(CCNC(=O)c3c(F)cccc3F)c3ccccc23)sc2c1CCC2 (stereo not given),-17%[46.1 µM],·,-13%,·,7.9µM*,·
Clc1nc2c(-c3ccccc3)nnn2c2ccccc12,·,24*,-10%,25,·,?
CCOC(=O)C1=C(CSc2nc(-c3ccccc3)ccc2C#N)OC(N)=C(C#N)C1c1cccnc1 (stereo not given),9%,42*,12%,92*,1%[46.1 µM],5%
COCCn1c(-c2ccco2)nc2nc3ccccc3nc21,-10%,11,13%,26,2%,?
COC(=O)C1=C(C(=O)OC)[C@@H]2N(C)c3ccc(OC)cc3[C@@]23C[C@@H](C(=O)OC)N(C(=O)N2CCNC2=O)C3=N1,·,·,·,·,-26%[14.2 µM],·
Cc1ccc(C(=O)C=CNNC(=O)c2ccccc2)cc1,·,33*,24%,44*,·,?
CCC(=O)N1c2ccc(S(=O)(=O)N3CCN(c4ccccc4)CC3)cc2CC1C (stereo not given),-27%[46.1 µM],·,?,·,-29%[46.1 µM],·
Clc1ccccc1C1SCC2Nc3ccccc3CN21 (stereo not given),2%,49*,14%,47,?,-26%
SMILES,Lassa entry inh,CHX counter,FMDV inh,Shiga inhibitor,MARV entry inh,HCV inhibitor
CCOc1cc(C2NC(=O)NC(c3ccccc3)=C2C(C)=O)ccc1OCC(N)=O (stereo not given),-21%,-4,15%,-19,14%,8%
COC(=O)c1ccc(-c2nc(-c3ccc(Br)o3)no2)cc1,·,21*,49%,30,·,14%
CN(C)c1ccc(C(=O)Nc2ccc(O)c3c(=O)cc(-c4ccccc4Cl)oc23)cc1,·,8,-11%,18,·,32µM*
COc1ccc(NS(=O)(=O)c2cc(S(C)(=O)=O)ccc2C)cc1,5%,5,73%,15,2%,21%
O=C(/C(=C/O)N=Nc1ccccc1)c1ccncc1,?,-4,?,-2,8%,16%
O=C(Nc1ccccc1N1CCCCC1)c1ccc(F)c(S(=O)(=O)N2CCOCC2)c1,-29%,·,1%,·,-1%[46.1 µM],10µM*
COc1ccc2c(c1)N(C)/C(=C/c1cccc[n+]1C)S2,·,10,?,-3,-2%,3.5µM*
COc1cc(NC(=O)c2cc3cc4ccc(C)cc4nc3o2)cc(OC)c1OC,?,·,3.2µM*,·,?,·
COc1ccccc1-n1cnnc1SC(C)C(=O)Nc1cccc([N+](=O)[O-])c1 (stereo not given),7%,-4,-12%,-6,21%,?
Cc1ccc(-c2noc(CN3CCC(C(N)=O)CC3)n2)cc1,?,41*,68%,84*,1%,18%
CN(C)C(=O)c1ccc(Nc2nc(-c3cccs3)nc3ccccc23)cc1,?,6,-9%,24,?,2.8µM*
CNC(=O)c1cc(C(=O)c2ccc(C(F)(F)F)cc2)c[nH]1,0%[46.1 µM],27*,25%,60*,17%[46.1 µM],-3%
CON(C)c1nc(C2CCCCC2)c2cc(C)ccc2n1,·,·,-27%,·,·,-21%
O=C(N/N=C/c1ccc(OC(=O)c2cccc(F)c2)cc1)c1cccnc1,14%,-3,13%,22,22%[46.1 µM],20%
Cc1cc(-c2ccccc2)n(-c2ccccc2)n1,8%[46.1 µM],40*,26%,94*,3%[46.1 µM],-10%
COC(=O)CSc1nc2sc3c(c2c(=O)n1C1CCCCC1)CCN(C)C3,·,8,·,23,·,·
COc1cccc(CNC(=O)Cn2ncc3c4ccccc4n(C)c3c2=O)c1,6%[46.1 µM],·,-11%,·,13%[46.1 µM],·
COc1ccc(NC(=O)CCS(=O)(=O)c2ccccc2Cl)cc1S(=O)(=O)Nc1ccc(Cl)cc1,·,5,28%,-9,·,13µM*
CC(=O)N(C)C[C@@H]1Oc2ncc(C#Cc3ccc(F)cc3)cc2C(=O)N([C@@H](C)CO)C[C@H]1C,·,·,-1%,·,·,·
COc1ccccc1NS(=O)(=O)c1ccc2oc(SCc3ccc(C#N)cc3)nc2c1,?,1,?,-9,?,11µM*
CCOC(=O)N/N=C/c1c(C)nn(-c2ccccc2Cl)c1Cl,?,27*,20%,33,?,?
O=C(CCc1ccccc1)N/N=C/c1cccc([N+](=O)[O-])c1,·,10,8%,22,·,1%
Cc1cc2ncn(C(=O)c3c(-c4ccccc4)noc3C)c2cc1C,-15%,-3,·,2,-6%,0%
O=C(Nc1cccnc1)c1cc(-c2ccc(Br)cc2)on1,·,20*,29%,42*,·,11%
O=C(O)C1C2C=CC(C2)C1C(=O)NCCC1=CCCCC1 (stereo not given),21%,-1,·,12,4%,6%
Cc1ccc(C(=O)NNC(=O)/C=C\C(=O)O)cc1,?,42*,-3%,70*,0%[46.1 µM],13%
COc1ccc(N2CCN(C(=O)Cn3nnc(-c4ccc(N(C)C)cc4)n3)CC2)cc1,1%,12,9%,2,23%[46.1 µM],6%

# Screening data as filed in PubChem.
